# The supplement of paper PMC8728848
# Many of the other results were omitted from the sample, so the strongest signals are more common in it than they were.
# B1: PX15618B-bfa-464-25-464 (Bacteroides fragilis) (protein)
# chain: DQEPPLYVNENDIFTSPTRIEATLNGLYAAIKNTGTKSLMGGKSYLVFDNRGDDVINISNNLVTLFNTYNMNVGITDAENADTWTYAYLAINKVNTFLQSLEGAREVAGENYDRYVQEAKFVRALAYYYLNNLYPTPYSVNPDAKSVPLRLTAEAGTENNNMPRSTVKQIYEHILSDLENISALDTEVNTYTGVTHATQAAANMLKMRVYMAMNEWDKAITAGELVTGYSLPEDVTLIYKAPYFSQESIFSLPMADTNIPNTQQSLAEYYYDGKIMLIDTKSGIMSKPDYSLATDKRIIAFKGEKDLLMKFTDAKTKLQWVPIFRYAETLLDLAECYANKAGGEATAKSLLKQVRGRSVDAATDPLNIDNLSGDALKEAIYNEKRLEFIGEGIRGIDIMRRGEHFIKVGENETINVGPSDEKYTWPIPQVELLLNKDINK
# Tests used:
# Assay in all cases: glycan array binding signal (z-score within array); higher = stronger binding
# Settings in all cases: glycan notation: IUPAC condensed, linker removed
# [1] = target: Fuc(a1-2)Gal(b1-3)GalNAc
# In short: (§1)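 From the Consortium for Functional Glycomics database, 3228 arrays were curated, keeping only those whose protein sequence was available. Binding is given as a within-array Z-score averaged across arrays sharing a protein sequence and across linkers. Negative Z-scores can be read as non-binding.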
# [2] = target: Fuc(a1-2)Gal(b1-3)GlcNAc(b1-3)[Fuc(a1-2)Gal(b1-3)GlcNAc(b1-6)]GalNAc
# In short: as §1
# [3] = target: Fuc(a1-2)Gal(b1-3)[Fuc(a1-4)]GlcNAc(b1-3)[Fuc(a1-3)[Gal(b1-4)]GlcNAc(b1-6)]Gal(b1-4)Glc
# In short: as §1
# [4] = target: Fuc(a1-2)Gal(b1-4)GlcNAc(b1-2)Man(a1-3)[Fuc(a1-2)Gal(b1-4)GlcNAc(b1-2)Man(a1-6)]Man(b1-4)GlcNAc(b1-4)GlcNAc
# In short: as §1
# [5] = target: Fuc(a1-2)Gal(b1-4)GlcNAc(b1-3)Gal(b1-4)GlcNAc(b1-3)Gal(b1-4)GlcNAc
# In short: as §1
# [6] = target: Fuc(a1-2)Gal(b1-4)[Fuc(a1-3)]GlcNAc(b1-2)[Fuc(a1-2)Gal(b1-4)[Fuc(a1-3)]GlcNAc(b1-4)]Man(a1-3)[Fuc(a1-2)Gal(b1-4)[Fuc(a1-3)]GlcNAc(b1-2)Man(a1-6)]Man(b1-4)GlcNAc(b1-4)GlcNAc
# In short: as §1
# [7] = target: Fuc(a1-2)[Gal(a1-3)]Gal(b1-4)GlcNAc(b1-2)Man(a1-3)[Fuc(a1-2)[Gal(a1-3)]Gal(b1-4)GlcNAc(b1-2)Man(a1-6)]Man(b1-4)GlcNAc(b1-4)GlcNAc
# In short: as §1
# [8] = target: Fuc(a1-2)[Gal(a1-3)]Gal(b1-4)GlcNAc(b1-2)Man(a1-3)[Fuc(a1-2)[Gal(a1-3)]Gal(b1-4)GlcNAc(b1-2)Man(a1-6)]Man(b1-4)GlcNAc(b1-4)[Fuc(a1-6)]GlcNAc
# In short: as §1
# [9] = target: Fuc(a1-2)[GalNAc(a1-3)]Gal(b1-3)GlcNAc
# In short: as §1
# [10] = target: Fuc(a1-2)[GalNAc(a1-3)]Gal(b1-3)GlcNAc(b1-2)Man(a1-3)[Fuc(a1-2)[GalNAc(a1-3)]Gal(b1-3)GlcNAc(b1-2)Man(a1-6)]Man(b1-4)GlcNAc(b1-4)GlcNAc
# In short: as §1
# [11] = target: Fuc(a1-2)[GalNAc(a1-3)]Gal(b1-3)GlcNAc(b1-2)Man(a1-3)[Fuc(a1-2)[GalNAc(a1-3)]Gal(b1-3)GlcNAc(b1-2)Man(a1-6)]Man(b1-4)GlcNAc(b1-4)[Fuc(a1-6)]GlcNAc
# In short: as §1
# [12] = target: Fuc(a1-2)[GalNAc(a1-3)]Gal(b1-4)[Fuc(a1-3)]GlcNAc(b1-3)GalNAc
# In short: as §1
# [13] = target: Fuc(a1-3)[GalNAc(b1-4)]GlcNAc
# In short: as §1
# [14] = target: Gal(a1-3)Gal
# In short: as §1
# [15] = target: Gal(a1-4)Gal(b1-4)Glc
# In short: as §1
# [16] = target: Gal(a1-4)Gal(b1-4)GlcNAc(b1-2)Man(a1-3)[Gal(a1-4)Gal(b1-4)GlcNAc(b1-2)Man(a1-6)]Man(b1-4)GlcNAc(b1-4)GlcNAc
# In short: as §1
# [17] = target: Gal(b1-3)Gal
# In short: as §1
# [18] = target: Gal(b1-3)GlcNAc
# In short: as §1
# [19] = target: Gal(b1-3)GlcNAc(b1-3)Gal(b1-4)GlcNAc(b1-2)Man(a1-3)[Gal(b1-3)GlcNAc(b1-3)Gal(b1-4)GlcNAc(b1-2)Man(a1-6)]Man(b1-4)GlcNAc(b1-4)GlcNAc
# In short: as §1
# [20] = target: Gal(b1-3)[Fuc(a1-4)]GlcNAc(b1-2)Man(a1-3)[Gal(b1-3)[Fuc(a1-4)]GlcNAc(b1-2)Man(a1-6)]Man(b1-4)GlcNAc(b1-4)[Fuc(a1-6)]GlcNAc
# In short: as §1
# [21] = target: Gal(b1-3)[Neu5Ac(b2-6)]GalNAc
# In short: as §1
# [22] = target: Gal(b1-4)GlcNAc(b1-2)Man(a1-6)[Man(a1-3)]Man(b1-4)GlcNAc(b1-4)GlcNAc
# In short: as §1
# [23] = target: Gal(b1-4)GlcNAc(b1-2)[Gal(b1-4)GlcNAc(b1-4)]Man(a1-3)[Gal(b1-4)GlcNAc(b1-2)Man(a1-6)]Man(b1-4)GlcNAc(b1-4)GlcNAc
# In short: as §1
# [24] = target: Gal(b1-4)GlcNAc(b1-2)[Gal(b1-4)GlcNAc(b1-6)]Man(a1-6)[Gal(b1-4)GlcNAc(b1-2)Man(a1-3)]Man(b1-4)GlcNAc(b1-4)GlcNAc
# In short: as §1
# [25] = target: Gal(b1-4)GlcNAc(b1-3)Gal(b1-3)GalNAc
# In short: as §1
# [26] = target: Gal(b1-4)GlcNAc(b1-3)Gal(b1-4)GlcNAc(b1-3)Gal(b1-4)GlcNAc(b1-3)Gal(b1-4)GlcNAc(b1-3)Gal(b1-4)GlcNAc(b1-2)[Gal(b1-4)GlcNAc(b1-3)Gal(b1-4)GlcNAc(b1-3)Gal(b1-4)GlcNAc(b1-3)Gal(b1-4)GlcNAc(b1-3)Gal(b1-4)GlcNAc(b1-6)]Man(a1-6)[Gal(b1-4)GlcNAc(b1-3)Gal(b1-4)GlcNAc(b1-3)Gal(b1-4)GlcNAc(b1-3)Gal(b1-4)GlcNAc(b1-3)Gal(b1-4)GlcNAc(b1-2)Man(a1-3)]Man(b1-4)GlcNAc(b1-4)[Fuc(a1-6)]GlcNAc
# In short: as §1
# [27] = target: Gal(b1-4)GlcNAc(b1-6)Gal(b1-4)GlcNAc
# In short: as §1
# [28] = target: Gal(b1-4)GlcNAc6P
# In short: as §1
# [29] = target: Gal3S(b1-4)GlcNAc
# In short: as §1
# [30] = target: Gal4S6S(b1-4)GlcNAc
# In short: as §1
# [31] = target: GalNAc(a1-3)GalNAc
# In short: as §1
# [32] = target: GalNAc(a1-3)GalNAc(b1-3)Gal(a1-4)Gal(b1-4)GlcNAc
# In short: as §1
# [33] = target: Glc(b1-4)Glc
# In short: as §1
# [34] = target: GlcNAc(a1-4)Gal(b1-4)GlcNAc
# In short: as §1
# [35] = target: GlcNAc(a1-4)Gal(b1-4)GlcNAc(b1-3)Gal(b1-4)GlcNAc
# In short: as §1
# [36] = target: GlcNAc(b1-2)[GlcNAc(b1-4)]Man(a1-3)[GlcNAc(b1-4)][GlcNAc(b1-2)[GlcNAc(b1-6)]Man(a1-6)]Man(b1-4)GlcNAc(b1-4)[Fuc(a1-6)]GlcNAc
# In short: as §1
# [37] = target: GlcNAc(b1-2)[GlcNAc(b1-6)]Man(a1-6)[GlcNAc(b1-2)Man(a1-3)]Man(b1-4)GlcNAc(b1-4)[Fuc(a1-6)]GlcNAc
# In short: as §1
# [38] = target: GlcNAc(b1-4)Gal(b1-4)GlcNAc
# In short: as §1
# [39] = target: GlcNAc(b1-6)Gal(b1-4)GlcNAc
# In short: as §1
# [40] = target: Man(a1-6)Man
# In short: as §1
# [41] = target: Neu5Ac(a2-3)Gal(b1-3)GlcNAc(b1-2)Man(a1-3)[GlcNAc(b1-4)][Neu5Ac(a2-3)Gal(b1-3)GlcNAc(b1-2)Man(a1-6)]Man(b1-4)GlcNAc(b1-4)GlcNAc
# In short: as §1
# [42] = target: Neu5Ac(a2-3)Gal(b1-3)GlcNAc6S
# In short: as §1
# [43] = target: Neu5Ac(a2-3)Gal(b1-4)GlcNAc(b1-3)Gal(b1-4)GlcNAc(b1-3)Gal(b1-4)GlcNAc(b1-2)Man(a1-3)[Neu5Ac(a2-3)Gal(b1-4)GlcNAc(b1-3)Gal(b1-4)GlcNAc(b1-3)Gal(b1-4)GlcNAc(b1-2)Man(a1-6)]GalNAc
# In short: as §1
# [44] = target: Neu5Ac(a2-3)Gal(b1-4)GlcNAc(b1-3)Gal(b1-4)GlcNAc(b1-3)[Neu5Ac(a2-3)Gal(b1-4)GlcNAc(b1-3)Gal(b1-4)GlcNAc(b1-6)]GalNAc
# In short: as §1
# [45] = target: Neu5Ac(a2-3)Gal6S(b1-4)GlcNAc
# In short: as §1
# [46] = target: Neu5Ac(a2-3)[GalNAc(b1-4)]Gal(b1-4)GlcNAc(b1-3)GalNAc
# In short: as §1
# [47] = target: Neu5Ac(a2-6)Gal(b1-4)GlcNAc(b1-6)[Gal(b1-3)]GalNAc
# In short: as §1
# [48] = target: Neu5Ac(a2-8)Neu5Ac(a2-3)Gal(b1-4)GlcNAc
# In short: as §1
# [49] = target: Neu5Ac9Ac(a2-3)Gal(b1-4)GlcNAc
# In short: as §1
binder,measurement,setting,value
B1,glycan array binding signal (z-score),[1],-0.355
same,glycan array binding signal (z-score),[2],1.41
same,glycan array binding signal (z-score),[3],-0.516
same,glycan array binding signal (z-score),[4],8.2
same,glycan array binding signal (z-score),[5],0.251
same,glycan array binding signal (z-score),[6],4.25
same,glycan array binding signal (z-score),[7],1.41
same,glycan array binding signal (z-score),[8],-0.101
same,glycan array binding signal (z-score),[9],-0.308
same,glycan array binding signal (z-score),[10],0.241
same,glycan array binding signal (z-score),[11],0.028
same,glycan array binding signal (z-score),[12],0.311
same,glycan array binding signal (z-score),[13],1.31
same,glycan array binding signal (z-score),[14],0.348
same,glycan array binding signal (z-score),[15],0.822
same,glycan array binding signal (z-score),[16],-0.514
same,glycan array binding signal (z-score),[17],0.33
same,glycan array binding signal (z-score),[18],1.37
same,glycan array binding signal (z-score),[19],-0.678
same,glycan array binding signal (z-score),[20],0.153
same,glycan array binding signal (z-score),[21],-0.017
same,glycan array binding signal (z-score),[22],0.248
same,glycan array binding signal (z-score),[23],0.511
same,glycan array binding signal (z-score),[24],2.66
same,glycan array binding signal (z-score),[25],-0.13
same,glycan array binding signal (z-score),[26],19.3
same,glycan array binding signal (z-score),[27],0.086
same,glycan array binding signal (z-score),[28],-0.626
same,glycan array binding signal (z-score),[29],-0.305
same,glycan array binding signal (z-score),[30],-0.852
same,glycan array binding signal (z-score),[31],-0.504
same,glycan array binding signal (z-score),[32],-0.273
same,glycan array binding signal (z-score),[33],-0.138
same,glycan array binding signal (z-score),[34],-0.125
same,glycan array binding signal (z-score),[35],-0.455
same,glycan array binding signal (z-score),[36],0.399
same,glycan array binding signal (z-score),[37],0.701
same,glycan array binding signal (z-score),[38],1.25
same,glycan array binding signal (z-score),[39],-0.393
same,glycan array binding signal (z-score),[40],0.302
same,glycan array binding signal (z-score),[41],0.609
same,glycan array binding signal (z-score),[42],-0.374
same,glycan array binding signal (z-score),[43],3.29
same,glycan array binding signal (z-score),[44],0.164
same,glycan array binding signal (z-score),[45],-0.187
same,glycan array binding signal (z-score),[46],0.625
same,glycan array binding signal (z-score),[47],1.16
same,glycan array binding signal (z-score),[48],-0.48
same,glycan array binding signal (z-score),[49],0.409
